# Compound activity as filed in PubChem.
# Most compounds without a hit are left out; they make up all but 12% or so of the library.
# Pf growth 96h = inhibits malaria parasite growth, 96 h; AID 504834; P. falciparum luciferase reporter growth, 96 h; Potency, µM (highest dose often 28.7 µM), inactives show top-dose activity change, negative = inhibition, hits mostly inhibitors; 320,000 tested, 6.9% active; also: % is scaled to controls: 0 for no effect and ±100 for the full control effect
#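 Parasite growth measured via integrated firefly luciferase reporter in P. falciparum. Infected erythrocytes at 2% hematocrit, 0.05% parasitemia final were treated 96 hours at 37 C under 5% CO2, and luminescence was read.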
# SARS PLP yeast = SARS-CoV PLP inhibition in yeast. S. cerevisiae expressing SARS-CoV PLpro, growth rescue. Potency, µM (highest dose often 32.9 µM), for inactives: top-dose activity, positive = growth rescue, usual class: activators. 330,000 tested, 0.19% active. AID 485353; calls by dose curve; also: 0% is about no effect; nearly all actives have a fitted effect of over 55% in size
# AmpC no deterg = blocks E. coli AmpC beta-lactamase in detergent-free assay; P00811; AmpC nitrocefin hydrolysis, absorbance 480 nm, 0.0001% Triton; Potency, µM (doses to about 57.1 µM), without a hit: at the highest dose activity change, negative = inhibition, actives largely listed as inhibitors; 330,000 tested, 0.52% active;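 also: plate controls were no compound for no effect and no enzyme for full effect; nearly all actives have a fitted effect of over 20% in size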
# Target sequence (P00811 whole entry, looked up): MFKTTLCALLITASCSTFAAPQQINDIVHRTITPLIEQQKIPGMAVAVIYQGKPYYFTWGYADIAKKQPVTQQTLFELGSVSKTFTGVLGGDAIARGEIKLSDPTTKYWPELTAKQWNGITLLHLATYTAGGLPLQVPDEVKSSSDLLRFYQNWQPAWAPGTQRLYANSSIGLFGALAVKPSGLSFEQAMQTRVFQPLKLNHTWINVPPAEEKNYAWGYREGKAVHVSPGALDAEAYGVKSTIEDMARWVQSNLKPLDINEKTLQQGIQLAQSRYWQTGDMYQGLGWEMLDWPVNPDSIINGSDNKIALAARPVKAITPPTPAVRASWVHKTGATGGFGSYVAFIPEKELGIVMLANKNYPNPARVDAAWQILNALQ
#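 20 mM phosphate pH 7.0 + 0.01% (detergent screen) or 0.0001% Triton X-100; 5.3 nM AmpC reagent; cpd preinc 15 min RT; nitrocefin (800 uM stock) to start; A480 q20 s × 4 min; Activity was normalised to no-enzyme and no-compound control wells.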
# AmpC inh detg = AmpC beta-lactamase inhibition with detergent present; P00811; AmpC hydrolysis of nitrocefin, absorbance 480 nm, 0.01% Triton; Potency, µM (titrated, usually from 114 µM), without a hit: at the top dose activity change, negative = inhibition, usual class: inhibitors; 370,000 tested, 0.041% active; AID 485294;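 also: 0% = no-compound wells and -100% = no-enzyme wells; nearly all actives have a fitted effect of over 25% in size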
#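 20 mM phosphate pH 7.0 + 0.01% (detergent screen) or 0.0001% Triton X-100; 5.3 nM AmpC reagent; cpd preinc 15 min RT; nitrocefin (800 uM stock) to start; A480 q20 s × 4 min; Activity was normalised to no-enzyme and no-compound control wells.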
# Pf growth 48h = P. falciparum growth inhibition at 48 hours (one generation); Potency, µM (titrated, usually from 28.7 µM), for the others: top-dose activity change, negative = inhibition, most hits filed as inhibitors; P. falciparum luciferase growth in erythrocytes, 48 h; 310,000 tested, 5.9% active; AID 504832; also: % is scaled to controls: 0 for no effect and ±100 for the full control effect
#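 Compounds are pin-transferred into medium, infected erythrocytes (2% hematocrit, 0.1% parasitemia final) are added, and plates sit one parasite generation at 37 C in 5% CO2. Detection reagent is then added and luminescence measured.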
# Sm TGR inh = inhibitors of Schistosoma mansoni thioredoxin glutathione reductase; Q962Y6; purified TGR, DTNB reduction, TNB absorbance 405 nm; 360,000 tested, 3% active; AID 485364; Potency, µM (highest dose often 114 µM), inactives show top-dose activity change, negative = inhibition, hits mostly inhibitors; also: % is scaled to controls: 0 for no effect and ±100 for the full control effect; nearly all actives have a fitted effect of over 60% in size
#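 First, TGR (20 nM dispensed) and NADPH were mixed with compound. Second, a 15 min room-temperature incubation followed. Third, further NADPH and then DTNB were added to start the reaction. Finally, TNB absorbance was monitored kinetically.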
# Active calls of the source: *; ? = inconclusive; · = no result given; [ ] = remark or other dose. Unless noted, calls follow the shape of the dose curve; as a rule, active = well fitted curve in the direction sought with a large enough effect; inconclusive = small, poorly fitted or top-dose-only effect, or another doubt; inactive = no such curve, though single readings can be large; an effect the other way counts as inactive or inconclusive. Potency is read from the fitted curve at half-maximal effect.
SMILES,Pf growth 96h,SARS PLP yeast,AmpC no deterg,AmpC inh detg,Pf growth 48h,Sm TGR inh
Cc1ccc(-c2nc(=S)c3c(n2Cc2ccco2)CCCC3)cc1,75.7%,-3.3%,-9.6%,?,?,8.91µM*
CCc1ccccc1NC(=O)c1cc(S(=O)(=O)N2CCCC2)c[nH]1,?,2.0%,-21.1%,-0.6%,-16.6%,-3.7%
COc1ccccc1C1Nc2cccc3cccc(c23)N1,-10.1%,-11.6%,-27.3%,-10.5%,?,?
Fc1cc(F)cc(-c2c(-c3ccccc3)ncc3ccc(F)cc23)c1,?,-2.4%,-0.4%,0.6%,?,44.7µM*
COc1ccc(-c2cc(OC(=O)c3cccc(C)c3)c3c(C)oc(C)c3c(=O)c2)cc1,·,·,·,4.8%,·,12.6µM*
COc1ccc(S(=O)(=O)Nc2cccnc2)c(C)c1C,-14.9%,1.8%,-8.8%,?,0.0%,3.3%
Cc1cc(C)cc(NC(=O)CSc2nnc(CNC(=O)c3ccco3)o2)c1,?,3.2%,-22.0%,-11.2%,7.2%,-20.9%
Oc1cccc(/C=N/NC(=S)NCCN2CCOCC2)c1O,?,7.0%,-13.2%,?,?,-1.8%
Cc1cc(C)c(OCCCCCn2ccnc2)c(C)c1,320.9%,-13.1%,21.4%,?,13.1µM*,-4.0%
CCC(Sc1nc2nccnc2c(=O)n1Cc1ccc(C)cc1)C(=O)NC1CCCCC1 (configuration not stated),·,·,·,13.2%,·,-1.7%
COCCn1c(C)cc(C(=O)COC(=O)c2ccc([N+](=O)[O-])o2)c1C,2.0%,-13.7%,-2.2%,3.3%,34.1%,35.5µM*
CCOc1cc(/C=C/c2nc3cc(C)c(C)cc3s2)ccc1OCC(=O)N1CCOCC1,10.4µM*,12.4%,194.8%,-2.9%,?,3.1%
CCOC(=O)[C@@H]1[C@H]2COc3ccc(Br)cc3[C@H]2N2C(=O)N(c3ccc(F)cc3)C(=O)[C@@]12C,?,18.7%,-23.8%,?,5.86µM*,7.4%
CCN(CC)C(=O)c1sc2c(c1C)c(=O)n(-c1ccc(C)c(C)c1)c(=O)n2CC(=O)Nc1ccc(OC)cc1OC,·,·,·,-4.1%,·,-5.6%
Nc1ccc(C(=O)Nc2cccc3ncccc23)cc1,-4.5%,10.1%,-3.3%,2.5%,2.2%,1.4%
O=C(Cn1ncn2c(cc3sccc32)c1=O)NCCc1ccccc1,·,·,·,-0.1%,·,0.7%
O=S(=O)(c1ccc(F)cc1)N1CCN(C(=S)NC2CC2)CC1,?,-1.4%,-17.7%,-4.6%,2.62µM*,-10.6%
COC(=O)c1cc(C(=O)c2cc(F)ccc2O)cn2c(=O)c3c(C)c(C)sc3nc12,2.62µM*,-0.8%,-34.5%,-0.1%,2.08µM*,?
COc1ccc(N(C(=O)C2COc3ccccc3O2)C(C(=O)NC2CCCCC2)c2ccccc2)cc1OC (configuration not stated),?,9.1%,-15.2%,-8.0%,7.38µM*,0.6%
CC(NC(=O)CSc1nc2c(c(C(F)(F)F)n1)CCc1ccccc1-2)c1ccccc1 (configuration not stated),-3.6%,3.1%,-6.7%,3.8%,7.38µM*,16.2%
CCCCC1(C)OC(=O)C(=Cc2ccc(-c3ccc(Cl)c(C(=O)O)c3)o2)C(=O)O1 (configuration not stated),?,0.6%,-26.0%,-9.5%,0.8%,-8.9%
CCOC(=O)C1=C(CSc2nc3ccccc3s2)NC(=O)NC1c1cccc([N+](=O)[O-])c1 (configuration not stated),?,·,-14.9%,0.6%,5.86µM*,3.3%
CCC1(C)CC(CCN(Cc2ccco2)C(C)=O)(c2ccccc2)CCO1 (configuration not stated),4.15µM*,0.8%,140.0%,-4.6%,?,·
CSc1ccc(CN2CCCC(N3CCN(c4ccccc4)CC3)C2)cc1 (configuration not stated),9.28µM*,-1.7%,-0.8%,?,?,-7.6%
Cc1cccc(Cn2c(=O)c3c(nc4n3CCCN4Cc3ccccc3)n(C)c2=O)c1,·,1.8%,1.0%,1.0%,13.1µM*,12.9%
SMILES,Pf growth 96h,SARS PLP yeast,AmpC no deterg,AmpC inh detg,Pf growth 48h,Sm TGR inh
CC(C)OCCCNc1ccc(N2C(=O)CCCC2=O)cc1[N+](=O)[O-],-11.9%,2.8%,0.6%,-5.4%,26.7%,3.6%
CCn1c(NC(=S)Nc2ccccc2)nc2ccccc21,3.29µM*,7.7%,-24.8%,-4.2%,?,-34.4%
O=S(=O)(NCCOCC(F)(F)F)c1ccc2oc3ccccc3c2c1,0.1%,-22.5%,11.4%,?,11.7µM*,-24.6%
CCCn1c2ccccc2c2cnn(CC(=O)N(CCCOC(C)C)Cc3ccco3)c(=O)c21,·,·,·,2.9%,·,-2.7%
O=C(CCNS(=O)(=O)c1cccs1)Nc1nccs1,25.5%,7.3%,-15.7%,0.3%,25.1%,-27.8%
COc1cc(/C=C(/C(=O)c2cccs2)c2nc3ccccc3[nH]2)ccc1O,1.17µM*,-1.7%,-22.2%,-2.8%,2.08µM*,-27.8%
COc1ccc(/C=N/Nc2nc3ccccc3[nH]2)cc1OC,?,-24.4%,-37.9%,-10.7%,0.465µM*,0.2%
O=C(CSS(=O)(=O)O)N1CCN(C(=O)c2ccoc2)CC1,25.1%,-0.1%,-2.5%,1.1%,18.2%,6.1%
COc1cc(C(=S)N2CCOCC2)ccc1OC(=O)/C=C/c1ccco1,?,1.9%,73.2%,-4.8%,8.5%,?
COc1ccc(OCC(O)Cn2c(NCCO)nc3c2c(=O)n(C)c(=O)n3C)cc1 (configuration not stated),·,·,·,15.0%,·,0.4%
COc1ccc(C(=O)Nc2nc3c(s2)Cc2cc(OC)ccc2-3)cc1,?,-14.6%,-22.8%,9.8%,5.86µM*,-2.4%
O=[N+]([O-])c1ccc(-c2c(-c3ccccc3)ncc3cc(F)ccc23)cc1,5.22µM*,-6.0%,-41.2%,-0.7%,2.62µM*,-32.4%
